23 molecules from PubChem BioAssay can be followed below.

Entries with a potency or affinity are not part of this list. Active and inactive are the calls of the source.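 The calls were made as follows: active = a fitted half-maximal concentration no higher than twice the top valid tested dose, with signal falling as cells die; inconclusive = flat curve between -70% and -30%, or poor fit; inactive = the rest, including signal rising instead of falling.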

The assay in a line: viability loss in HeLa cells – cell-based, ATP luminescence, cherry-pick samples, cytotoxicity control, dose response (AID 687004). Particulars: ATP luminescence (CellTiter-Glo), 48 h; series mostly up to 26 µM. On the technique in general: ATP-based viability assays read luminescence as a measure of living cells.
In the case of `CCS(=O)(=O)NCC[C@@H]1CC[C@@H](NS(=O)(=O)c2cccc(F)c2)[C@@H](CO)O1`, the result was inactive.

`COc1cccc(S(=O)(=O)N(C)C[C@H]2OCc3cnnn3CCCC(=O)N([C@H](C)CO)C[C@H]2C)c1`: the result was inactive.

With `Cc1cc(C(=O)NC(=S)Nc2ccccc2N2CCCC2)ccc1[N+](=O)[O-]`, the call was inactive.

As to `CCC(=O)N1[C@@H]2Cn3c(ccc(C4=CCCCC4)c3=O)[C@H]1[C@@H](C(=O)N[C@H](C)c1ccccc1)[C@@H]2CO`, the molecule was classed as inactive.

In the case of `C[C@@H]1CN([C@H](C)CO)C(=O)CCCn2cc(nn2)CO[C@@H]1CN(C)C(=O)CCCN(C)C`, the call was inactive.

For the molecule `CCCC(=O)N1CCCC1(C)C(=O)Nc1ccc(C)c(C)c1` (stereo not drawn), the call was inactive.

For `CNC(=O)C[C@@H]1CC[C@@H]2[C@H](COc3ccc(NC(=O)c4cc(C)on4)cc3C(=O)N2C)O1`, the molecule was classed as inactive.

On to `O=C(NC(=S)Nc1ccc(CN2CCOCC2)cc1)c1ccccc1[N+](=O)[O-]`, for which the molecule was classed as inactive.

Take `C[C@H]1CN([C@@H](C)CO)S(=O)(=O)c2ccc(Br)cc2O[C@@H]1CN(C)S(=O)(=O)c1ccccc1F`: the molecule was classed as inactive.

For `C[C@H]1CN([C@@H](C)CO)C(=O)c2cccc(NS(C)(=O)=O)c2O[C@H]1CN(C)C(=O)Nc1ccc2c(c1)OCO2`, the outcome was inactive.

Take `CN1C(=O)c2cc(NS(C)(=O)=O)ccc2OC[C@@H]2O[C@@H](CC(=O)O)CC[C@@H]21`: the molecule was classed as inactive.

In the case of `COc1ccccc1CNC(=O)C[C@@H]1C[C@@H]2c3cc(NC(=O)Nc4ccccc4F)ccc3O[C@@H]2[C@H](CO)O1`, the outcome was inactive.

With `C[C@H]1CN([C@@H](C)CO)C(=O)Cc2cc(NC(=O)Nc3ccccc3)ccc2O[C@H]1CN(C)C(=O)Nc1ccc2c(c1)OCO2`, the molecule was called inactive.

Take `C[C@H]1CN([C@@H](C)CO)C(=O)CCCn2nncc2CO[C@@H]1CN(C)Cc1cccc(C(F)(F)F)c1`: the molecule was called inactive.

Take `CC(=O)NC[C@@H]1[C@@H](c2ccc(C3=CCCC3)cc2)[C@@H](CO)N1C(=O)NC(C)C`: the molecule was called inactive.

With `CNC(=O)C[C@@H]1CC[C@@H]2[C@H](COC[C@H](O)CN2S(=O)(=O)c2cccc(Cl)c2)O1`, the molecule was called inactive.

On to `CNC[C@H]1Oc2ccc(NC(=O)Cc3cn(C)c4ccccc34)cc2CC(=O)N([C@@H](C)CO)C[C@H]1C`, for which the outcome was inactive.

As for `COc1ccc(CNC(=O)COc2ccc(OC)cc2)cc1`, the outcome was inactive.

Turning to `C[C@H](CO)N1C[C@H](C)[C@@H](CN(C)S(=O)(=O)c2ccccc2)Oc2c(NC(=O)Nc3cccc4ccccc34)cccc2C1=O`, the result was inactive.

In the case of `CCCNC(=O)N1[C@H](CO)[C@@H](c2ccc(C3=CCCC3)cc2)[C@@H]1CN(C)C(C)=O`, the outcome was inactive.

For the molecule `O=C(c1cccc(F)c1)N1C[C@@H]2[C@H](c3ccccc31)[C@H](CO)N2Cc1cocn1`, the molecule was classed as inactive.

On to `C[C@H](O)C#Cc1ccc2c(c1)O[C@H](CN(C)C(=O)C1CCCCC1)[C@H](C)CN([C@@H](C)CO)S2(=O)=O`, for which the outcome was inactive.

Turning to `C[C@H](CO)N1C[C@H](C)[C@H](CN(C)C(=O)NC2CCCCC2)OCCCC[C@H](C)Oc2ccc(NC(=O)C3CCCCC3)cc2C1=O`, the molecule was classed as inactive.
